# From PubChem BioAssay (NCI)
# The panel holds about 83,000 compounds, 20% with a hit somewhere; the sample as a whole holds those more often.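 Plates (96-well) were seeded with cells, treated with compound at one concentration, and incubated for 48 hours before percent growth was determined.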 A number with no mark means an inactive call. Activity calls are given as the source filed them. The calls were made as follows: active = growth percent below 10; inactive = the rest.
# System: HL-60(TB) leukemia
# Assay: NCI-60 one-dose screen, 48 h (100 = growth as untreated, 0 = no growth, -100 = all killed)
# Details: 10 µM unless noted
row,SMILES,growth
1,CC(=O)Oc1ccccc1C(=O)/C=C/c1cccc([N+](=O)[O-])c1,17.3%
2,CC1Cc2c(ncn3c(-c4ccc(F)cc4)nnc23)N(C)c2ccccc21 (stereo not given),91.2%
3,COc1ccc(-c2cc(-c3ccccc3)nc(SCCCC(=O)NO)n2)cc1OC,-12.2% (active)
4,COc1cc2c(c(OC)c1OC)C(=O)CC(c1cccc(C(=O)Nc3ccc(C#N)cc3)c1)O2 (stereo not given),47%
5,CC(C)(C)c1ccc(C(=O)Nc2sc3cc(O)ccc3c2C(N)=O)cc1,43.3%
6,COc1ccc(/C=C/C(=O)c2ccc(Oc3ncnc4ccccc34)cc2)cc1OC,54.7%
7,COc1cc2cc(Oc3ccc(NC(=O)Nc4cc(C(F)(F)F)cc(C(F)(F)F)c4)cc3)c(C)nc2cc1OCCN1CCCCC1,-2.13% (active)
8,COc1ccc(Oc2nc(Nc3ccc(N4CCCCC4)nc3)ncc2NC(=O)c2cc(OC)cc(OC)c2)cc1,0.492% (active)
9,COc1cccc(C2C(C#N)=C(N)Oc3cc(OCCCCCC[P+](c4ccccc4)(c4ccccc4)c4ccccc4)ccc32)c1 (stereo not given),-39.6% (active)
10,COc1cccc(C2C3=C(COC3=O)N(CCO)c3cc4c(cc32)OCO4)c1 (stereo not given),-2.69% (active)
11,O=[N+]([O-])c1cccc(-c2nc3sccn3c2-c2ccnc(NCCNS(=O)(=O)c3ccc(C(F)(F)F)cc3)n2)c1,16%
12,COc1nc2c(c(=O)[nH]1)C(c1ccc(Oc3ccnc4cc(Cl)ccc34)c(OC)c1)C=C(c1cc(OC)c(OC)c(OC)c1)N2 (stereo not given),97.9%
13,CC1CCc2c(sc(NC(=O)CSc3nnc4ccccn34)c2C(N)=O)C1 (stereo not given),74.9%
14,Cc1oc(-c2ccccc2Cl)cc1C(=O)Nc1ccc(S(N)(=O)=O)cc1,102%
15,COc1ccc(C2Nc3c(c(C(C)(C)C)nn3-c3ccccc3)C(=O)CS2)cc1 (stereo not given),129%
16,Cc1cc(C)cc(OCC(=O)O)c1,86%
17,CN(C)C(=O)c1ccc(SC(=S)NCc2ccccc2)cc1,-32% [100 µM] (active)
18,CN1CCN(c2nc(-c3cccnc3)nc3sc4c(c23)CCCCCC4)CC1,87.2%
19,CCc1c(C(=O)NCc2c(O)ccc3cccc(O)c23)[nH]c(C)c1C(C)=O,41.5%
20,Clc1ccc(/C=C/c2nc(N3CCOCC3)c3nc(Cl)c(Cl)cc3n2)cc1,98.4%

row,SMILES,growth
1,Oc1[nH]c2cc(Cl)ccc2c1/C=c1/ccc2c(c1)N=C(c1cc(F)cc(F)c1)N=2,-9.98% (active)
2,COc1cc(-c2nc(-c3nnc(-c4ccccc4Cl)o3)c3ccccn23)cc(OC)c1OC,67.1%
3,COc1ccc2oc(=O)cc(C(c3ccc[nH]3)c3ccc[nH]3)c2c1,-20.2% (active)
4,CCCCCCCCCCCCCCCC[N+]1(C)CCCC1c1cccnc1 (stereo not given),1.61% (active)
5,O=C(Nc1cc(C(F)(F)F)cc(C(F)(F)F)c1)Nc1ccc(OCc2nnc(-c3ccc(Cl)cc3)o2)c(F)c1,5.4% (active)
6,CN(C)c1ccc(C(=O)OCCCCCCl)cc1,76%
7,O=C1c2cc3c(cc2-c2c1c1ccc(F)cc1c(=O)n2CCCNCCO)OCO3,-58.1% (active)
8,COc1ccc(OC)c(/C=C/c2nnc(Nc3ccccc3)o2)c1,75.7%
9,O=C(N/N=C/[C@@H](O)[C@H](O)[C@H](O)CO)c1ccc(NC(=O)c2cccnc2)cc1,99.4%
10,O=C(/C=C/c1cccc([N+](=O)[O-])c1)c1ccc(Nc2nc(N3CCCCC3)nc(N3CCCCC3)n2)cc1,79.4%
11,CCCCCCCCCCCCCOC(=O)c1c(C)[nH]c(/C=C2\N=C(c3ccc[nH]3)C=C2OC)c1C,9.46% (active)
12,CO[C@H]1C[C@@H]2CC[C@@H](C)[C@@](O)(O2)C(=O)C(=O)N2CCCC[C@H]2C(=O)O[C@H]([C@H](C)C[C@@H]2CC[C@@H](O)[C@H](OC)C2)CC(=O)[C@H](C)/C=C(\C)[C@@H](O)[C@@H](OC)C(=O)[C@H](C)C[C@H](C)\C=C/C=C/C=C/1C,16.5%
13,COc1ccc(NC(=O)c2sc3nc(C)c(C(=O)CCc4cccc(OC)c4)cc3c2N)cc1,34.6%
14,CC(=O)Oc1ccc(OC(C)=O)c2ccccc12,-17.4% (active)
15,O=C(Cc1ccc(/C=C/C(=O)c2ncc[nH]2)cc1)Nc1ccc(Br)cc1,0.0282% (active)
16,NNC(=O)Oc1c(Cl)cc(Cl)cc1[N+](=O)[O-],98.3%
17,CCNC(=O)Oc1ccc(/C(=C(\C)c2ccc(Cl)cc2)c2ccc(OCCN(CC)CC)cc2)cc1,23.9%
18,Cn1cc(-c2cnn3c(N)c(Br)c([C@@H]4CCCNC4)nc23)cn1,21.2%
19,COc1ccc(-c2cc(C(=O)N3N=C(c4ccc(N)cc4)CC3c3ccc(OC)cc3)c3cc(OC)ccc3n2)cc1 (stereo not given),-7.72% (active)
20,CCCCCCC(C(=O)OCC)(C(=O)OCC)C1CCCCCC1,106%
